Experimental data reported in PubChem BioAssay AID602156 (GNF / Scripps Winzeler lab, 2011).
About 280 (4.9%) of roughly 5,700 compounds were called active. No rule for the calls is given here. A selection follows.

test: Plasmodium liver-stage growth inhibition, dose response, imaging, Malaria Box, P. yoelii, HepG2-A16-CD81EGFP (AID 602156); details: P. yoelii liver stage in HepG2-A16-CD81EGFP

outcome, inactive:
CCCNC(=O)c1ccc(OC2CCN(CC(c3ccccc3)c3ccccc3)CC2)c(OC)c1
COCCNC(=O)c1ccc(OC2CCN(CC(c3ccccc3)c3ccccc3)CC2)c(OC)c1
COc1ccc(SC2CCN(C3CCOCC3)CC2)cc1
CCCCC(CC)C(=O)N(C)CCCNc1ccnc2cc(Cl)ccc12 (centres undefined)
O=C(NCC1CCCO1)c1cnc(NCCCn2ccnc2)nc1NCCc1ccccc1 (centres undefined)
Cc1cc(C)nc(N=C(N)Nc2ccccc2O)n1
Oc1ccc(-c2nc3ccccc3s2)cc1CN1CCCCC1
O=C1CSC(=S)N1c1cccc(Cl)c1
CC[C@@H]1CCC[C@H](C)CC[C@@H](O[C@@H]2O[C@@H](C)[C@@H](O)[C@@H](N)[C@H]2O)[C@H](CC)CCCNC1=O
CN(CCCNc1nc2ccccc2c2nc(-c3cccnc3)nn12)Cc1ccccc1
O=C(Cc1ccccc1)NCc1ccc(Nc2c(-c3cccnc3)nc3ccccn23)cc1
CCCCCCCSc1c(O)c2ccc(Cl)cc2[nH]c1=O
COc1ccc(Nc2ncnc3[nH]c(-c4cccc([N+](=O)[O-])c4)cc23)cc1
C1CCC(CN2CCc3nc(N4CCCCC4)sc3C2)CC1
CC(=O)N(C1=C(N(C)C)C(=O)c2ccccc2C1=O)c1cccc(O)c1
Oc1ccc(Br)cc1C=NNc1nc2ccccc2[nH]1
CCCOC(=O)C1=C(C)NC2=C(C(=O)CC(c3ccc(OC)c(OC)c3)C2)C1c1ccccc1C (centres undefined)
CN(C=Cc1sc2ccc3ccccc3c2[n+]1C)c1ccccc1
Oc1ccc(-c2cncnc2)cc1CNC1CCN(Cc2ccccc2)CC1
CC(C)CN(CC(=O)N1CCC(Nc2nsc3ccccc23)C1)S(C)(=O)=O (centres undefined)
COc1ccc2[nH]c(-c3ccccc3)cc(=O)c2c1
COc1ccc(Nc2nc(Nc3ccc(OC)cc3)c3ccccc3n2)cc1
CC(=O)Nc1ccc(C2NC(=O)NC3=Nc4ccccc4SC(c4ccccc4)=C32)cc1 (centres undefined)
Cc1cccc(CSc2nnc(C(Cc3ccccc3)NC(=O)C3CCCCC3)n2-c2ccc(Cl)cc2Cl)c1 (centres undefined)
Cc1cc(Nc2ccc(C)c(F)c2)n2nc(C)nc2n1
CCN1CCN(c2nc3ccccn3c(=O)c2C=C2SC(=S)N(C(C)C)C2=O)CC1
CCOc1ccccc1C=NNc1nc(Nc2ccccc2)nc(Nc2ccccc2)n1
Cc1cc(C)nc(NNc2c([N+](=O)[O-])cccc2[N+](=O)[O-])n1
O=c1c(NCc2ccco2)nc2cc(Cl)ccc2n1CCNc1ncc(C(F)(F)F)cc1Cl
Cn1c(=O)n(C)c2cc(NC(=O)CCl)ccc21
Oc1ccccc1-c1nc2ncccn2c1Nc1cccc(C(F)(F)F)c1
Cc1cc2cc3c(cc2c(C)n1)c1ccccc1n3C
Cc1ccc(N=C2NC(=O)C(=Cc3ccc(N(C)C)cc3)S2)cc1
c1ccc(CN2CCC(NCc3c[nH]c4ccccc34)CC2)cc1
Cc1ccccc1S(=O)Cc1ccc(C(=O)N2CCN(c3ccccn3)CC2)o1 (centres undefined)
CCN1C(=Cc2ccc3cc(C)ccc3[n+]2C)C=Cc2cc(C)ccc21
O=C(NCc1ccccc1)c1cnc(NCCCn2ccnc2)nc1NCCc1ccccc1
N#Cc1ccccc1Cn1nc(-c2cccnc2)oc1=O
Clc1ccc(-c2c[n+](Cc3ccc(Cl)c(Cl)c3)c3n2CCC3)cc1
c1ccc(Cn2c(N=Nc3c(Nc4ccccc4)ccc4ccccc34)nc3ccccc32)cc1
COC(=O)c1c(-c2c(F)cccc2Cl)noc1/C=C/Nc1ccccc1
CCCN(CCC)C(=O)Cn1ccc(=N)c2ccccc21
O=C1N(Cc2cc3ccccc3s2)CC2CN(Cc3ccccc3)CCN12 (centres undefined)
O=C1N(Cc2cc3ccccc3s2)CC2CN(Cc3ccoc3)CCN12 (centres undefined)
